# Experimental data reported in PubChem BioAssay (NCATS).
# Results filed as inconclusive are left out.
# Experiment: qHTS for identification of novel therapeutic agents for treatment of microphthalmiaassociated transcription factor (MiT) renal cell carcinoma (RCC) (AID 1963991);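 also: curves scaled with 100% = DMSO viability and 0% = empty wells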
# Details: TFE3-RCC viability, CellTiter-Glo, 48 h; measured here: UOK145 Z-AUC; stronger effect = lower value
# How it was run: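 UOK109/UOK124/UOK145 (TFE3 fusions, three partners); 500 cells/well; MIPE v4.0, 1912 cpds, 11 conc.; 48 h, 37 C; CellTiter-Glo, 15 min RT; lum. Norm.: DMSO 100%, empty 0%.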
row,Compound,z-score
1,O=C(CCc1ccc(O)cc1)c1c(O)cc(O)cc1O[C@@H]1O[C@H](CO)[C@H](O)[C@H](O)[C@H]1O,-0.273
2,COc1ccc(Cc2ccc(NC(N)=O)cc2)cc1-c1cccc(Cl)c1,0.582
3,Nc1ncnc2c1ncn2[C@@H]1O[C@H](CO)C[C@@H]1O,0.00458
4,CN(C)c1cc(NC(=O)CNC(C)(C)C)c(O)c2c1C[C@@H]1C[C@H]3[C@H](N(C)C)C(=O)C(C(N)=O)=C(O)[C@@]3(O)C(=O)C1=C2O,0.881
5,O=C(O)C=Cc1ccc(O)c(O)c1,0.564
6,O=C(NC1CCOCC1)c1ccc(-c2cc(-c3cn[nH]c3-c3ccccn3)ccn2)cc1,0.561
7,Nc1ncnc2c1ncn2[C@@H]1O[C@@H](CO)[C@H](O)[C@H]1O,0.73
8,O=C(O)C(O)Cc1ccc(O)c(O)c1 (configuration not stated),1.23
9,O=c1ccn([C@@H]2O[C@H](CO)[C@H](O)[C@H]2O)c(=O)[nH]1,0.624
10,CC(C)(C)NC(=O)Nc1cccc(Nc2ncc(F)c(NC(C)(C)CO)n2)c1,0.237
11,NC1CCC(Nc2nc(Nc3ccc(C(=O)N4CCCCC4)cc3)c3ncn(-c4cccc(F)c4)c3n2)CC1 (configuration not stated),0.657
12,Cc1cnc(C(=O)O)c[n+]1[O-],0.578
